Screening data (PubChem BioAssay)
Compounds with a hit are over-represented: about 12% of the library has one in this group of screens.
Lmaj promast: reduces viability of Leishmania major promastigotes; resazurin fluorescence viability; inhibition, % at 10 µM; 200,000 tested, 9% active; AID 1063; in the data active = inhibition above about 50%;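 also: promastigotes grown with compound for 44 hours at 28 °C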
KCC2 mod: KCC2 (human) Cl- transport modulation. Q9H2X9. KCC2 cells, thallium flux FluoZin-2 fluorescence. B-score of Tl+ flux slope (higher = more flux/activation; lower = inhibition) at 10 µM. 190,000 tested, 2.2% active;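 active = thallium flux slope and its plate-corrected score both differing from the plate sample mean at a set confidence after two filtering rounds, in either direction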;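 also: slope of fluorescence scaled to starting intensity during 10 to 20 s after thallium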
WT yeast gro inh: growth inhibition of WT yeast, mitochondrial fusion screen | 190,000 tested, 2.1% active | inhibition, % at 10 µM | AID 1362 | mitochondrial fusion phenotypic screen, WT strain; in the data active = inhibition above about 58%; tested in S. cerevisiae
ROMK primary: modulates human ROMK potassium channel activity; B-score at 10 µM; 130,000 tested, 2% active; AID 1918; Tet-inducible ROMK, thallium flux fluorescence; actives lie on both sides; P48048;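 active = signal ratio slope over the read window, or its plate-corrected B-score, at least 3 SD from the plate mean, either direction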;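 also: B-score of the F/F0 ratio slope over 7 to 12 s after thallium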
Target sequence (P48048 whole entry, looked up): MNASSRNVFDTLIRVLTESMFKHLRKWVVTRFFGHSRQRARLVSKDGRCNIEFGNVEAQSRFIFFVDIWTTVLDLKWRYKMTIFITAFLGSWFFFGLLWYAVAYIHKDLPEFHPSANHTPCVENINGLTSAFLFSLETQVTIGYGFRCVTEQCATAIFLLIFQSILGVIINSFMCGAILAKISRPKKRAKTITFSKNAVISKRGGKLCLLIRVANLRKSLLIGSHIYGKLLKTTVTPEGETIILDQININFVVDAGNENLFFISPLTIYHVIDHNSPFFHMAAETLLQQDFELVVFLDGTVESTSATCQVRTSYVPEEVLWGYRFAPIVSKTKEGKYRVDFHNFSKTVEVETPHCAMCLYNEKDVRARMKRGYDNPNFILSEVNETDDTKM
Calpain2 inh: inhibitors of pig calpain II | purified calpain II, fluorogenic peptide substrate, 30 min | inhibition, % at 16 µM | 220,000 tested, 0.37% active;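 active = inhibition above about 50%, limit read from the data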
* marks the source's active call; other numbers are inactive results; x = not tested or not shown.

SMILES	Lmaj promast	KCC2 mod	WT yeast gro inh	ROMK primary	Calpain2 inh
O=C(NC1=NCCS1)c1cc(-c2cccc(Br)c2)nc2ccccc12	9	0.86	80*	x	14
OCC1CCCN(c2ncnc3scc(-c4ccccc4)c23)C1 (stereo not given)	-1	-0.32	-13	-0.85	-12
CN1CCN(C(=O)c2cnn3c(C(F)(F)F)cc(-c4cccs4)nc23)CC1	1	-0.13	-16	-0.0031	-166
CC(=O)N1N=C(c2ccccc2)OC1c1ccc([N+](=O)[O-])s1 (stereo not given)	100*	-0.2	-8	-0.18	16
Cc1ccc(S(=O)(=O)Nc2ccc(O)c3ncccc23)cc1	99*	-0.085	-17	0.58	-19
CC(C)=C1SC(N2CCN(Cc3ccccc3)CC2)=NC1=O	-10	-1.5	2	x	-14
C=CCn1c(C)cc(C(=O)Cn2ncc(Cl)c(Cl)c2=O)c1C	87*	-1.6	-28	-2.5	-45
S=C(NCc1ccccc1)N1CCN(c2ccccc2)CC1	-6	0.57	4	0.52	18
CC1CN(c2ncnc3c2c(-c2ccccc2)cn3-c2ccc(F)cc2)CC(C)O1 (stereo not given)	26	-0.4	75*	-0.52	-20
O=c1cnc(-c2ccc(Cl)cc2)cn1O	-6	0.069	0	0.16	-23
O=C(CCCn1c(=S)[nH]c2ccccc2c1=O)N1CCN(c2cccc(Cl)c2)CC1	-5	-0.66	17	x	-83
COc1cc(/C=C/C(=O)OCC(=O)Nc2ccc(S(=O)(=O)N3CCCC3)cc2)ccc1O	-2	-1.2	-16	0.038	-53
CCOc1cc(CNc2ccc(N3CCCCC3)cc2)cc(Br)c1OCC(=O)NC(C)(C)C	25	0.53	65*	x	8
Cn1c(CN2CCCC2)nc2cc(NC(=O)c3ccc(Cl)cc3)ccc21	2	-0.93	2	-0.65	23
Cc1nc(N2CCCCC2)c2c(C)c(C(=O)Nc3ccccc3C(F)(F)F)sc2n1	42	-0.036	66*	-1	-23
COc1cc(C(=O)NC(=S)Nc2nccs2)cc(OC)c1OC	0	3.6	12	0.74	-4
Oc1c(Br)cc(Br)cc1CNc1ccc(F)cc1	-15	x	83*	1.1	1
COc1ccc(/C=C/C(=O)N2c3ccccc3Sc3ccc(C(F)(F)F)cc32)cc1	18	-0.045	14	x	-21
O=C(Nc1nnc(-c2cccs2)o1)c1cccc(C(F)(F)F)c1	95*	x	62	x	23
Cc1cnc(CN(C)Cc2c(C(=O)N3CCc4ccccc4C3)nc3ccc(Cl)cn23)[nH]1	10	-0.33	9	-0.054	28
O=C(CSc1ncnc2c1oc1ccccc12)NCc1ccco1	-3	-1	-12	x	-14
CN1/C(=C/c2cc[n+](C)c3ccccc23)C=Cc2ccccc21	101*	-1.3	91*	0.69	38
Cc1cccc(Cn2c(C)nc3c(N)c(C)c(C)cc32)c1	32	-0.037	9	-0.59	0
O=C(O)COc1ccccc1/C=N/NC(=O)CSc1nnc(SCc2ccccc2)s1	x	-0.13	x	-0.37	2
Cc1cccc(OCc2n[nH]c(=S)o2)c1	-2	-4.8	3	0.67	7
SMILES	Lmaj promast	KCC2 mod	WT yeast gro inh	ROMK primary	Calpain2 inh
CCC(=O)c1ccc(OCC(O)CN2CCN(C(c3ccccc3)c3ccccc3)CC2)cc1 (stereo not given)	60*	x	18	x	-5
CCCn1c(NCc2ccc(N(C)C)cc2)nc2ccccc21	23	-0.045	7	x	-6
Cn1c(=O)oc2cc(S(=O)(=O)Nc3ccc4c(c3)OCCO4)ccc21	63*	1	-3	-0.67	-27
O=C(Nc1nc(-c2ccc(F)c(F)c2)cs1)c1cc([N+](=O)[O-])ccc1N1CCOCC1	-1	-0.27	9	x	-19
Cc1ccc(S(=O)(=O)N(CC(=O)N2CCN(c3ccccc3F)CC2)C2CCCCC2)cc1	97*	x	24	-2.6	5
COc1ccc(-c2nn(-c3ccccc3)cc2CNC(=O)c2cccc([N+](=O)[O-])c2)cc1	52*	0.45	10	x	-18
O=C(COc1ncnc2ccccc12)NCCc1ccc(F)cc1	-7	-0.6	16	-0.46	-13
Cc1ccc(-c2nc(CN(Cc3c(C)nn(C)c3C)C(C)C)c(C)o2)o1	-3	0.17	3	0.75	-33
CC1(C)CC(=O)C(CCC(=O)c2ccccc2)C(C)(C)N1 (stereo not given)	90*	-0.47	10	x	-35
Cc1ccc(C(OCC(O)CN2CCCCC2CO)c2ccccc2)cc1 (stereo not given)	84*	0.057	-17	-1.2	1
Cc1cc(C)n(-c2nnc(NCc3ccc(Cl)cc3)nn2)n1	91*	1.2	18	0.84	41
Cc1nn(-c2ccc(F)cc2)c(C)c1CN1CCN(CCC(C)C)C(CCO)C1 (stereo not given)	55*	x	19	-0.18	-8
COC(=O)c1ccccc1NC(=O)CSc1ncn[nH]1	x	0.057	x	-1.2	-13
O=C(COC(=O)c1ccc([N+](=O)[O-])s1)NCc1ccc(F)cc1	12	-0.78	9	-0.29	3
NC(=S)N/N=C/c1ccc(-c2ccc(Cl)c(Cl)c2)o1	96*	2	69*	x	-168
Cc1ccc(S(=O)(=O)CCc2nnc(NC(=O)c3ccccn3)s2)cc1	82*	x	6	0.72	-39
COc1ccc(-n2cc(CNC3CCC(O)CC3)c(-c3cccc(F)c3)n2)cc1 (stereo not given)	84*	1.8	-3	-0.45	-29
CC(=O)C1=C(C)NC(SCSc2ccccc2)=C(C#N)C1c1cccnc1 (stereo not given)	100*	-1.8	22	x	-20
CCNc1nc(NCC)nc(N(C)N)n1	21	x	6	x	24
Cc1cccc(N2CCN(C(=O)C3CCN(S(=O)(=O)c4cccc5cccnc45)CC3)CC2C)c1 (stereo not given)	14	-0.44	11	x	-54
CCOC(=O)N=Nc1c(O)n(CC)c2ccccc12	-6	-0.14	-17	-0.4	1
CCC(Oc1ccccc1)C(=O)NC1CCSC1=O (stereo not given)	-5	0.0038	-3	0.83	18
CC(=O)N1CCN(S(=O)(=O)c2ccc(C)cc2)C1c1ccc(N(C)C)cc1 (stereo not given)	2	0.058	1	x	-44
COc1ccc2c(c1OC)C(=O)OC2n1c(O)c(N=NC(C)=O)c2ccccc21 (stereo not given)	x	0.88	x	0.8	17
Cc1ccccc1NC(=S)N/N=C1\CC(C)(C)Oc2ccc(O)cc21	84*	0.25	-6	0.44	-113
SMILES	Lmaj promast	KCC2 mod	WT yeast gro inh	ROMK primary	Calpain2 inh
O=C(CCC(=O)c1cccs1)NCc1cccnc1	-6	-0.77	3	-0.41	-4
CCOC(=O)C1(Cc2cccc(F)c2)CCN(C(=O)c2cnc(C)cn2)CC1	-5	-0.018	18	-0.024	32
O=C(Nc1ccccc1)N1CCCC(CNS(=O)(=O)Cc2ccccc2)C1 (stereo not given)	13	-0.91	-4	0.66	-18
COc1ccc(/C=C2/CC/C(=C\c3ccc(OC)c(OC)c3OC)C2=O)c(OC)c1OC	2	0.4	6	1.1	12
O=C(Cn1ncc(Cl)c(Cl)c1=O)c1ccc(Cl)cc1	76*	-1.4	-13	x	-14
C/C(=N\N=C(N)N)c1ccc(Cl)c(Cl)c1	101*	0.44	22	-2.6	6
